Screening data as filed in PubChem BioAssay.
GALR2 blocker: GALR2 antagonists in receptor-expressing cells, primary screen | inhibition, % at 4 µM | Galanin receptor type 2 (Homo sapiens), O43603 | 140,000 tested, 0.39% active | antagonist mode | AID 828, 2007; in the data active = inhibition above about 27%;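 also: cells stimulated with galanin 1-16 at roughly its EC80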
Target sequence (O43603 whole entry, looked up): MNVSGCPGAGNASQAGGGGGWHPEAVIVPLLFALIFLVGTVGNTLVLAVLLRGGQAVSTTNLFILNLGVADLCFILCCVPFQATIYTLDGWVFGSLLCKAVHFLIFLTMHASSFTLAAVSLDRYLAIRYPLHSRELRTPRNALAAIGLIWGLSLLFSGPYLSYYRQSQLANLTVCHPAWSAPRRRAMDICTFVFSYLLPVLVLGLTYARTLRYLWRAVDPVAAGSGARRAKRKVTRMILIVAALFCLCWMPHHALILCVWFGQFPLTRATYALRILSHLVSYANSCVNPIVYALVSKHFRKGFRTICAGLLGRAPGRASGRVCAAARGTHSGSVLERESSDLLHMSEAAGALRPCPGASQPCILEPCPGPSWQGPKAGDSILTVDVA
S1P2 blocker: human S1P2 receptor antagonists, primary screen, cell-based; Sphingosine 1-phosphate receptor 2 (Homo sapiens), O95136; inhibition, % at 5 µM; 97,000 tested, 0.21% active; cell-based S1P2 antagonist assay, inhibition at 5 uM; in the data active = inhibition above about 45%;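 also: CRE beta-lactamase reporter cells expressing human S1P2 stimulated with S1P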
Target sequence (O95136 whole entry, looked up): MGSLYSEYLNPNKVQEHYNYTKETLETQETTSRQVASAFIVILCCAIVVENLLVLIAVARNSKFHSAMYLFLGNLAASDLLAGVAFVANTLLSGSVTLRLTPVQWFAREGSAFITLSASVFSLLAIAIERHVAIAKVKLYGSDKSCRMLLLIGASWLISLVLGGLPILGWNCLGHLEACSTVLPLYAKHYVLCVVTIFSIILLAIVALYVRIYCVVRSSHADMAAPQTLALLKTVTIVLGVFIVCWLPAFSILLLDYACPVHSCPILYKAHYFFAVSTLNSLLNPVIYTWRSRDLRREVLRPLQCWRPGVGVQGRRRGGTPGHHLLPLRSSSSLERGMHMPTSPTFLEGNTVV
LYP act: LYP phosphatase activators, primary screen, biochemical, DiFMUP fluorescence, 2 µM | Tyrosine-protein phosphatase non-receptor type 22 (Homo sapiens), Q9Y2R2 | recombinant LYP; 0 = plate median, 100 = signal doubled | activation, % at 2 µM | 96,000 tested, 0.11% active;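 active = activation at 2 µM above a set limit, the mean plus 5 SD, cut at about 37% in these data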
PTPN22 inh 2: PTPN22 phosphatase inhibitors, primary screen, biochemical, DiFMUP fluorescence, 2 µM | Tyrosine-protein phosphatase non-receptor type 22 (Homo sapiens), Q9Y2R2 | recombinant LYP catalytic domain | inhibition, % at 2 µM | 96,000 tested, 0.21% active | AID 640, 2007;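 active = inhibition at 2 µM at or above a set limit, the screen mean plus 3 SD, cut at about 24% in these data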
S1P2 agonist: S1P2 receptor agonists, primary screen, cell-based. AID 729, 2007. activation, % at 4.5 µM. S1P2-expressing cell line, agonist reporter read-out. 97,000 tested, 0.46% active; in the data active = activation above about 16%
GALR2 agonist: GALR2 receptor agonists, primary screen, cell-based. Galanin receptor type 2 (Homo sapiens), O43603. GALR2-expressing cells, agonist activation read-out. activation, % (concentration not given with the values). 140,000 tested, 0.48% active. AID 803, 2007; in the data active = activation above about 5%, passing the limit was not always enough
GALR2 agon conf: GALR2 agonists, retest of hits, confirmation, cell-based; GALR2-expressing cells, agonist activation; shares compounds with GALR2 agonist; activation, % at 5.6 µM; AID 864, 2007; 460 tested, 10% active; in the data active = activation above about 8.4%
BLA activ ctr: activators of NFAT-driven beta-lactamase reporter, confirmation, counter-screen for GALR2 agonist project, CHO NFAT-bla cells, FRET readout. activation, % at 5.6 µM. 460 tested, 10% active. shares compounds with GALR2 agonist. beta-lactamase FRET activation;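 active = activation above the screen-wide mean activation plus 3 SD, cut at about 8% in these data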
Of the large screens only hits and unclear results are named; the others gave an inactive call (follow-up assays come after a bar, where shown); ! = repeats disagree. The list is not random: actives were taken first. Their share in the collection is about 1.3%.

Cc1ccc(C)c(SCC(=O)OCC(=O)c2ccco2)c1	none
COC(=O)C1CCCN1C(=O)COc1ccc(Cl)cc1Br (stereo not given)	none (no result: S1P2 blocker, LYP act, PTPN22 inh 2, S1P2 agonist)
COc1ccc(C2=NOC(C(=O)NCc3ccc(F)cc3)C2)cc1OC (stereo not given)	none | GALR2 agon conf inactive | BLA activ ctr inactive
c1ccc2[nH]c(-c3ccnc4ccccc34)nc2c1	GALR2 agonist 12.1! | GALR2 agon conf inactive | BLA activ ctr inactive
CCC1CCc2c(sc(NC(=O)C3c4ccccc4Oc4ccccc43)c2C(N)=O)C1 (stereo not given)	none (no result: S1P2 blocker, LYP act, PTPN22 inh 2, S1P2 agonist)
O=C(Nc1ccc(N2CCN(c3ccc(O)cc3)CC2)cc1)Oc1ccccc1	GALR2 agonist 12.5 | GALR2 agon conf inactive | BLA activ ctr inactive
C=CCNCCCCOc1ccc(Br)cc1C	none (no result: S1P2 blocker, LYP act, PTPN22 inh 2, S1P2 agonist)
CCN(CC)CCNC(=O)c1ccc(N2CCCCC2)c(NS(=O)(=O)c2ccc(C)cc2)c1	GALR2 agonist 18.9 | GALR2 agon conf inactive | BLA activ ctr inactive
COc1cc(/C=N/NC(=O)CSc2cc(C)c(Br)cc2C)ccc1O	none
O=C(O)CN1C(=O)C2(OCCCO2)c2ccccc21	none | GALR2 agon conf inactive | BLA activ ctr inactive
O=C(NCCc1ccccc1)C(=O)N/N=C/c1ccccc1C(F)(F)F	none | GALR2 agon conf inactive | BLA activ ctr inactive
O=C(Oc1ccccc1)N1CCN(c2ccc(F)cc2)CC1	none
Cc1csc(NC(=O)c2cc3c(s2)-c2ccccc2OC3)n1	none | GALR2 agon conf inactive | BLA activ ctr inactive
CN(C)CCNC(=O)NC(=O)c1ccc(Cl)cc1	GALR2 agonist 20.6 (no result: S1P2 blocker, LYP act, PTPN22 inh 2, S1P2 agonist) | GALR2 agon conf inactive | BLA activ ctr inactive
Cc1ccc(-n2nnnc2SC(C)C(=O)NCC(=O)Nc2ccc(F)c(F)c2F)c(C)c1 (stereo not given)	none (no result: S1P2 blocker, LYP act, PTPN22 inh 2, S1P2 agonist)
Cn1cc(/C=C(\C#N)C(=O)Nc2ncc(Cc3cccc(Cl)c3)s2)c2ccccc21	none (no result: S1P2 blocker, LYP act, PTPN22 inh 2, S1P2 agonist)
O=C(N/N=C/c1cc(Cl)ccc1O)c1ccc(Br)cc1	none (no result: S1P2 blocker, LYP act, PTPN22 inh 2, S1P2 agonist)
COc1ccc(Nc2sc(C(=O)c3ccc(Cl)cc3)c(N)c2C(=O)Nc2ccccc2OC)cc1	GALR2 agonist 14.1 | GALR2 agon conf inactive | BLA activ ctr inactive
COc1ccc(NC(=O)c2sc3cc(C(F)(F)F)cnc3c2-c2cccs2)cc1	none
CC(O)C(C(=O)OCc1ccc([N+](=O)[O-])cc1)N1C(=O)c2ccccc2C1=O (stereo not given)	none (no result: S1P2 blocker, LYP act, PTPN22 inh 2, S1P2 agonist)
COCc1nnc(NC(=O)CC(C)C)s1	none
Cc1ccccc1-c1nc2ccccc2[nH]1	none
CC(=O)c1cc(C)ccc1OC(=O)c1ccco1	GALR2 agonist 11.1 | GALR2 agon conf inactive | BLA activ ctr inactive
O=C1SC(SCc2ccccc2)=N/C1=C\c1ccco1	none
CC(C)N(C1=N/C(=C\c2ccco2)C(=O)N1c1ccccc1)C(C)C	none | GALR2 agon conf inactive | BLA activ ctr 9.2
COc1ccc2[nH]c3c(c2c1)CCn1c-3nc2ccccc2c1=O	GALR2 agonist 8.7 (no result: S1P2 blocker, LYP act, PTPN22 inh 2, S1P2 agonist) | GALR2 agon conf inactive | BLA activ ctr inactive
Cc1ccc2nc(SCC(=O)N(CC(C)C)c3c(N)n(CC(C)C)c(=O)[nH]c3=O)[nH]c2c1	GALR2 agonist 40.3 | GALR2 agon conf inactive | BLA activ ctr inactive
Cc1ccc(NC(=O)COc2ccc(CCO)cc2-n2nc3ccccc3n2)cc1C	none (no result: S1P2 blocker, LYP act, PTPN22 inh 2, S1P2 agonist)
Nc1c(C(=O)Nc2ccc(S(=O)(=O)N3CCCC3)cc2)sc2nc3ccc(OC(F)(F)F)cc3cc12	GALR2 agonist 18.0 (no result: S1P2 blocker, LYP act, PTPN22 inh 2, S1P2 agonist) | GALR2 agon conf inactive | BLA activ ctr inactive
O=C(CSc1nnc(-c2cccnc2)n1CCN1CCCCC1)Nc1cccc(Cl)c1	none (no result: S1P2 blocker, LYP act, PTPN22 inh 2, S1P2 agonist)
O=C(Nc1cccc(S(=O)(=O)N2CCOCC2)c1)c1c2c(nc3ccccc13)CCC2	none (no result: S1P2 blocker, LYP act, PTPN22 inh 2, S1P2 agonist)
CC(C)CN(C(=O)CSc1nncs1)c1c(N)n(CC(C)C)c(=O)[nH]c1=O	none
COC(=O)C1=C(C)Nc2ncnn2C1c1ccc(OCc2ccccc2)cc1 (stereo not given)	GALR2 agonist 104.4 (no result: S1P2 blocker, LYP act, PTPN22 inh 2, S1P2 agonist) | GALR2 agon conf inactive | BLA activ ctr inactive
COC(=O)c1ccc(N2CCCCC2)c(NS(=O)(=O)c2ccc(C)cc2)c1	GALR2 agonist 17.7 | GALR2 agon conf inactive | BLA activ ctr inactive
Cc1c(Cl)cccc1NC(=O)CCCN1C(=O)CCC1=O	none
COC(=O)c1ccc(N2CCN(S(=O)(=O)c3ccc(C)cc3)CC2)c([N+](=O)[O-])c1	none (no result: LYP act, PTPN22 inh 2)
C=CCNC(=O)/C(C#N)=C/c1cn(-c2ccccc2)nc1-c1cccs1	GALR2 agonist 13.5 (no result: S1P2 blocker, LYP act, PTPN22 inh 2, S1P2 agonist) | GALR2 agon conf 10.9 | BLA activ ctr inactive
Cc1nc(-c2cccc(S(=O)(=O)N3CCCC(C)C3)c2)cs1 (stereo not given)	GALR2 agonist 26.6 | GALR2 agon conf inactive | BLA activ ctr inactive
Cc1ccc(C(=O)NC(=S)Nc2ccc(NC(=O)c3cccc(Cl)c3)cc2)cc1	GALR2 agonist 10.1 (no result: S1P2 blocker, LYP act, PTPN22 inh 2, S1P2 agonist) | GALR2 agon conf inactive | BLA activ ctr inactive
Cc1ccc(S(=O)(=O)Cn2nnnc2C(c2ccccc2)N2CCN(c3ccccc3)CC2)cc1 (stereo not given)	GALR2 agonist 29.2 | GALR2 agon conf inactive | BLA activ ctr inactive
CCOC(=O)N1CCN(C(=O)CN(C2CCCCC2)S(=O)(=O)c2c(C)cc(C)cc2C)CC1	none
CCC(C)(C)NC(=O)C(c1cccn1C)N(Cc1ccc(OC)cc1)C(=O)Cn1nnc2ccccc21 (stereo not given)	none | GALR2 agon conf inactive | BLA activ ctr inactive
COc1ccc(C(=O)n2nc(-c3ccco3)nc2N)cc1	none
CCc1cc(=O)oc2c(CN3CCN(C)CC3)c(O)c(Cl)cc12	GALR2 agonist 11.8 | GALR2 agon conf inactive | BLA activ ctr inactive
O=C1/C(=C/c2ccco2)N=C(N2CCCCC2)N1c1ccccc1	none (no result: S1P2 blocker, LYP act, PTPN22 inh 2, S1P2 agonist)
COc1ccc(C(=O)c2sc(Nc3cccc(OC)c3)c(C(=O)Nc3cccc(C)c3C)c2N)cc1	GALR2 agonist 16.2 | GALR2 agon conf inactive | BLA activ ctr inactive
COc1ccc(NC(=O)c2c(Nc3ccccc3)sc(C(=O)c3ccc(F)cc3)c2N)cc1	none
O=C1NC2(CCCCC2)C(=O)N1CCS(=O)(=O)Oc1ccccc1	none | GALR2 agon conf inactive | BLA activ ctr inactive
CCCN1C(=O)/C(=C2\SC(N3CCCCC3)=NC2=O)c2ccccc21	GALR2 agonist 59.1 | GALR2 agon conf inactive | BLA activ ctr inactive
O=C(NCc1ccc(C(F)(F)F)cc1)C1CC(c2c(Cl)cccc2Cl)=NO1 (stereo not given)	none
COc1cc(OC)cc(C(=O)Nn2c(C)nc3ccccc3c2=O)c1	none
